# From PubChem BioAssay
# The source made the active and inactive calls.
# Experiments:
# [1] = system: PRMT1 (protein arginine N-methyltransferase 1); test: small molecules binding arginine methyltransferase PRMT1 – biochemical, small-molecule microarray, 635 nm fluorescence, primary screen (AID 1088); details: higher = more signal;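 note: binding of Prmt1 protein to compounds spotted on small-molecule microarray slides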
# [2] = growth effects on S. cerevisiae YJM789 – YJM789 clinical isolate, OD600, 24 h, basal, primary screen (AID 1089); details: higher = more signal, called active from +8 up or from −8 down;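 note: growth of clinical yeast isolate S. cerevisiae YJM 789 seeded 1000 cells per well; test concentration not given here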
# [3] = S. pombe growth modifiers, basal conditions – strain 972, OD600, 24 h, no modulator, primary screen (AID 1090);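 note: basal condition with compound alone and no growth modifier present; test concentration not given here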; details: S. pombe 972 growth, higher = more signal, called active from +8 up or from −8 down
# [4] = budding yeast growth modifiers under rapamycin – strain BY4716, OD600, 96 h, primary screen (AID 1091); note: test concentration not given here; details: S. cerevisiae BY4716 + rapamycin, higher = more signal, called active from +8 up or from −8 down
# [5] = biological target: Torsin-1A-interacting protein 2 (Homo sapiens) (UniProt Q8NFQ8); test: small molecules binding lysate-expressed LULL1 – cell lysate, human LULL1 lysate, 635/667 nm fluorescence, primary screen (AID 1092); details: small-molecule microarray, hLULL1 lysate binding, 635 nm fluorescence; higher = more signal;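 note: probe is lysate of COS7 cells overexpressing human LULL1; score merges per-feature 667 nm fluorescence with signal-to-noise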
# Torsin-1A-interacting protein 2 (Homo sapiens), sequence (Q8NFQ8 whole entry, looked up): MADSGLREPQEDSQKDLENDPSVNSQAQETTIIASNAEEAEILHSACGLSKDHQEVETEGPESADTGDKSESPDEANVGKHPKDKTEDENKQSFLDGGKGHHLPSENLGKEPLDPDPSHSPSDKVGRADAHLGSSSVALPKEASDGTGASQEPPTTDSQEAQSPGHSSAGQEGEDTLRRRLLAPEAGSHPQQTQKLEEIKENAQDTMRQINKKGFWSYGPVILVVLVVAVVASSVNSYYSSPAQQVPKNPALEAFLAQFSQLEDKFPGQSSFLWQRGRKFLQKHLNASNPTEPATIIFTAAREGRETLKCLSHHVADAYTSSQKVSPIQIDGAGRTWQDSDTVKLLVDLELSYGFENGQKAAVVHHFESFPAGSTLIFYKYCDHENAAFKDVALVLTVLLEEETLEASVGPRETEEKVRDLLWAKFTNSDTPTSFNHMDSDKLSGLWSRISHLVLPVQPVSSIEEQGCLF
# [6] = optical density change of DRC41 E. coli – strain DRC41, OD650, 24 h, E. coli filamentation project, primary screen (AID 1093);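 note: MC1000 strain lacking acrAB efflux and sulA so SOS filamentation is blocked; test concentration not given here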; details: E. coli DRC41 growth, higher = more signal, called active from +8 up or from −8 down
# [7] = probe aLefty2 binding to arrayed compounds – biochemical, biotinylated probe, 635/667 nm fluorescence, primary screen (AID 1094); details: small-molecule microarray, higher = more signal;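 note: score merges spot fluorescence near 667 nm with spot signal-to-noise ratio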
# [8] = system: Noggin (protein binding on small-molecule microarray); test: small molecules binding Noggin protein – biochemical, 635/667 nm fluorescence, primary screen (AID 1095); details: 635 nm fluorescence, higher = more signal;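 note: score merges 667 nm feature fluorescence with signal to noise over triplicate slides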
# [9] = biological target: Neurogenic locus notch homolog protein 3 (Homo sapiens) (UniProt Q9UM47); test: small molecules binding NOTCH3 protein – biochemical, 635/667 nm fluorescence, primary screen (AID 1096); details: small-molecule microarray, 635 nm fluorescence, higher = more signal
# Neurogenic locus notch homolog protein 3 (Homo sapiens), sequence (Q9UM47 whole entry, looked up): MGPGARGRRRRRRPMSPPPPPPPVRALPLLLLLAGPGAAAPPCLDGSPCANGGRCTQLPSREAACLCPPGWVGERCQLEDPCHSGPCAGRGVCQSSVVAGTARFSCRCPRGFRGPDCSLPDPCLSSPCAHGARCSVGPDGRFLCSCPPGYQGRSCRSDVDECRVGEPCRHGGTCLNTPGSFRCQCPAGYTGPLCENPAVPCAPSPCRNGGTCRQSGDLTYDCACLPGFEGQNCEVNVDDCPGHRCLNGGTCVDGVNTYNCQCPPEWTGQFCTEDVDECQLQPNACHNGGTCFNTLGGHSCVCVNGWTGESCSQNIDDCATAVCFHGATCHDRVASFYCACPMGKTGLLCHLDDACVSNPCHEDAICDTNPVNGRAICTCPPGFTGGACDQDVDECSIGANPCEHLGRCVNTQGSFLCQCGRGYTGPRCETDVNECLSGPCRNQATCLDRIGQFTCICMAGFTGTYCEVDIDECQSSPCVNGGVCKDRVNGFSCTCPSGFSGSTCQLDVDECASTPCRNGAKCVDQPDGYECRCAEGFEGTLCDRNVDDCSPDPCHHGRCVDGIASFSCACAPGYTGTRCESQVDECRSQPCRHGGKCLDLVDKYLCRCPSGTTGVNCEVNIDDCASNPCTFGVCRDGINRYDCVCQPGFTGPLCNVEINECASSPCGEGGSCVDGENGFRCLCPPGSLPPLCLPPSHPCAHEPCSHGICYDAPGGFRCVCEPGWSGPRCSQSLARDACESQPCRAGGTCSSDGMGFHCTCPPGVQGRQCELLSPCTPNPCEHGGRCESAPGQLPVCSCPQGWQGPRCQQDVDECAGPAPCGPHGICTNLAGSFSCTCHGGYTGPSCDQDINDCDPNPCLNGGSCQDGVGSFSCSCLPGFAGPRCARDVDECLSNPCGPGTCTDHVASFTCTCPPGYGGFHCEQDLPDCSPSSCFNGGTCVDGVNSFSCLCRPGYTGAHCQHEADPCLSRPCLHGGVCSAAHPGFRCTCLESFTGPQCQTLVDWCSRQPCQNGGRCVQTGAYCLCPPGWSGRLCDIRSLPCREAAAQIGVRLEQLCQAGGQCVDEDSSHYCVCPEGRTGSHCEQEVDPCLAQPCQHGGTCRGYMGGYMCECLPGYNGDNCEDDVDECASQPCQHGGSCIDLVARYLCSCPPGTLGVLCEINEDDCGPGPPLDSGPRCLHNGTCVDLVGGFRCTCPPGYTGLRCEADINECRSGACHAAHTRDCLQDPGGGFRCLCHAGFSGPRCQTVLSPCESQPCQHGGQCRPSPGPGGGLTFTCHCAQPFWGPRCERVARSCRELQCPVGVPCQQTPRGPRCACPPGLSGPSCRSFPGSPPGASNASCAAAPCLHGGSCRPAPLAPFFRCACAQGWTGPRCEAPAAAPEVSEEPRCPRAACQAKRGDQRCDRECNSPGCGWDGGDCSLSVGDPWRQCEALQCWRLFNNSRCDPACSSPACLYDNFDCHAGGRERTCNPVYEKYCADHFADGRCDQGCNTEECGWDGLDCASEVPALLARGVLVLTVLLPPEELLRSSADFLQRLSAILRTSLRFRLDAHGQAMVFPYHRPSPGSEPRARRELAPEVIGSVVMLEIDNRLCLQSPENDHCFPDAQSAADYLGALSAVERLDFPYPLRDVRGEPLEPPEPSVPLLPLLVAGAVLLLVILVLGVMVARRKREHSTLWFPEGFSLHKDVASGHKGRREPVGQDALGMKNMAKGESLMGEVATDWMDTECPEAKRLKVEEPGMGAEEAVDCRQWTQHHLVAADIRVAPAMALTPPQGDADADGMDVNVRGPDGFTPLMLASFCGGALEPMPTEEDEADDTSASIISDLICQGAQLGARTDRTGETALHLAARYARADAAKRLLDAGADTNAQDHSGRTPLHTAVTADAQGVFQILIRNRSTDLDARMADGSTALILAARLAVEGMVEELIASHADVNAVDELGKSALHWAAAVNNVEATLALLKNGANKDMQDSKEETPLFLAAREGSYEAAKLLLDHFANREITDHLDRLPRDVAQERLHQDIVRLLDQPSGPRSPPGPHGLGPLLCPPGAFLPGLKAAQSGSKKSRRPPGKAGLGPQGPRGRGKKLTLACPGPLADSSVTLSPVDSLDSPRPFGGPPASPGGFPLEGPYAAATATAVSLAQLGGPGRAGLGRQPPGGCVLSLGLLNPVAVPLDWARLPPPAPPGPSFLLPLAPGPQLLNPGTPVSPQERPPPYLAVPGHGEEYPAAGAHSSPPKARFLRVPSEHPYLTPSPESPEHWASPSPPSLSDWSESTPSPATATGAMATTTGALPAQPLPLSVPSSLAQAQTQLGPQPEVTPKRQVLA
# [10] = probe aEGFR binding to arrayed compounds – biochemical, biotinylated probe, 635/667 nm fluorescence, primary screen (AID 1097); details: small-molecule microarray, higher = more signal;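 note: probe is a biotinylated anti-EGFR antibody binding compounds printed on slides; score combines fluorescence near 667 nm and signal to noise of each spot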
# [11] = system: Plasmodium falciparum Sir2 (PF13_0152, Sir2A); test: Plasmodium falciparum Sir2A binding compounds – biochemical, small-molecule microarray, 635 nm fluorescence, primary screen (AID 1098); details: fluorescence 635 nm, higher = more signal;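 note: score merges spot fluorescence intensity with its signal-to-noise ratio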
# [12] = probe aDKK1 binding to arrayed compounds – biochemical, biotinylated probe, 635/667 nm fluorescence, primary screen (AID 1099); details: small-molecule microarray, higher = more signal;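 note: score merges 667nm spot fluorescence with signal to noise across triplicate slides; reference of the scale not given here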
# [13] = probe aCHRDL2 binding to arrayed compounds – biochemical, biotinylated probe, 635/667 nm fluorescence, primary screen (AID 1100); details: small-molecule microarray, higher = more signal
# [14] = change in splice reporter luminescence, either direction, cell-based, HEK293, spliceosome inhibition project, primary screen (AID 1101); details: HEK293 splicing luciferase reporter, 24 h, higher = more signal, called active from +8 up or from −8 down;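 note: HEK293 cells carrying a splicing-competent luciferase reporter gene; test concentration not given here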
# [15] = biological target: Fibroblast growth factor 10 (Homo sapiens) (UniProt O15520); test: compounds binding fibroblast growth factor 10 – biochemical, small-molecule microarray, 635 nm fluorescence, primary screen (AID 1102); details: FGF10 binding, fluorescence 635 nm, higher = more signal
# Fibroblast growth factor 10 (Homo sapiens), sequence (O15520 whole entry, looked up): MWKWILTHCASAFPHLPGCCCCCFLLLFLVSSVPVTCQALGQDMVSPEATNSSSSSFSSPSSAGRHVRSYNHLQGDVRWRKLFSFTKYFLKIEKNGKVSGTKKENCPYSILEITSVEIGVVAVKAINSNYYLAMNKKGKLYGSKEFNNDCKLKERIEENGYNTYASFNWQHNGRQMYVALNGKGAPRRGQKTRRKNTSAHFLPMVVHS
# [16] = system: glycogen synthase kinase-3 (GSK3A per assay name; protocol says GSK3B); test: compounds binding glycogen synthase kinase-3 – biochemical, small-molecule microarray, 635 nm fluorescence, GSK3A, primary screen (AID 1103); details: fluorescence 635 nm, higher = more signal; note: the record names both GSK3A and GSK3B
# [17] = biological target: Epidermal growth factor receptor (Homo sapiens) (UniProt P00533); test: compounds binding epidermal growth factor receptor – biochemical, small-molecule microarray, 635 nm fluorescence, primary screen (AID 1104); details: EGFR binding, higher = more signal;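 note: score merges 667 nm emission intensity with spot signal to noise over triplicate slides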
# Epidermal growth factor receptor (Homo sapiens), sequence (P00533 whole entry, looked up): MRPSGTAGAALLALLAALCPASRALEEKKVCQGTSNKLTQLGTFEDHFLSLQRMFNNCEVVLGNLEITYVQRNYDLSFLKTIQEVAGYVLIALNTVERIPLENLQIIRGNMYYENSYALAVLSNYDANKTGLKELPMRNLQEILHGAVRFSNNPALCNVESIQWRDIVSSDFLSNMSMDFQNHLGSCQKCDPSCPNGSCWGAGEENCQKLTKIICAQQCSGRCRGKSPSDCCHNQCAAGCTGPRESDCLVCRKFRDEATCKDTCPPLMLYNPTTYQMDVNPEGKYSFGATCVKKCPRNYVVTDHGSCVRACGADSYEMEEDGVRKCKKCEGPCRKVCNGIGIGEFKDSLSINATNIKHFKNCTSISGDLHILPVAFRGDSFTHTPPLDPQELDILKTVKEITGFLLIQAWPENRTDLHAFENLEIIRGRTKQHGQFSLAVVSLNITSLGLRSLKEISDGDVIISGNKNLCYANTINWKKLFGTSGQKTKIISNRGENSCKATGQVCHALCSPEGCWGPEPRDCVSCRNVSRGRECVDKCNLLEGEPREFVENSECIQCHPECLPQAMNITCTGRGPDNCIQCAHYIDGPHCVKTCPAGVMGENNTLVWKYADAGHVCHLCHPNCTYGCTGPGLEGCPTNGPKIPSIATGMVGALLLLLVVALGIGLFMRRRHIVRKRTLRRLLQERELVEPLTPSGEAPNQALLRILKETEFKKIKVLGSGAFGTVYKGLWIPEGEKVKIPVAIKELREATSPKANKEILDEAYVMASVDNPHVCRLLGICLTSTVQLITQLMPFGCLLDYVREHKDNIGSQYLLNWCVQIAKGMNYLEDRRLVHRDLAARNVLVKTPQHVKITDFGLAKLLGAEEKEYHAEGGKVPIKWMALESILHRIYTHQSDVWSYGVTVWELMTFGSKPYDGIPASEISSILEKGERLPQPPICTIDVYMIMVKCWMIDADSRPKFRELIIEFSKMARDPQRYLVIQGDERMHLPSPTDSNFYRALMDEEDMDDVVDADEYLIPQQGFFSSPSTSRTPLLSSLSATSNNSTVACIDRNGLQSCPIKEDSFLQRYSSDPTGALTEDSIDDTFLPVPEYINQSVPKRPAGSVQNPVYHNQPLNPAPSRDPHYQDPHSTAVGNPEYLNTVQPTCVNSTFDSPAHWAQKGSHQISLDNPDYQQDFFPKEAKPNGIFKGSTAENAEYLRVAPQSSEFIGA
# [18] = biological target: Follistatin-related protein 3 (Homo sapiens) (UniProt O95633); test: compounds binding follistatin-related protein 3 – biochemical, small-molecule microarray, 635 nm fluorescence, primary screen (AID 1105); details: FSTL3 binding, higher = more signal;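 note: score merges emission near 667 nm and signal to noise per printed spot across three slides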
# Follistatin-related protein 3 (Homo sapiens), sequence (O95633 whole entry, looked up): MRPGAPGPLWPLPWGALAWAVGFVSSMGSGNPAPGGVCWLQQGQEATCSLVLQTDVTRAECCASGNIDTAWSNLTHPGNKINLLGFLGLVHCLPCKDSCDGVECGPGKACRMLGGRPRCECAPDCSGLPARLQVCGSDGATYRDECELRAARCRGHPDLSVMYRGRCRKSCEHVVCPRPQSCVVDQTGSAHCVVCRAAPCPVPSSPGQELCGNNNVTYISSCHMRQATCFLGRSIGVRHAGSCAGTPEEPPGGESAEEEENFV
# [19] = biological target: Dickkopf-related protein 1 (Homo sapiens) (UniProt O94907); test: small molecules binding DKK1 protein – biochemical, small-molecule microarray, 635 nm fluorescence scan, primary screen (AID 1106); details: higher = more signal;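 note: score merges emission near 667 nm with signal to noise over three replicate slides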
# Dickkopf-related protein 1 (Homo sapiens), sequence (O94907 whole entry, looked up): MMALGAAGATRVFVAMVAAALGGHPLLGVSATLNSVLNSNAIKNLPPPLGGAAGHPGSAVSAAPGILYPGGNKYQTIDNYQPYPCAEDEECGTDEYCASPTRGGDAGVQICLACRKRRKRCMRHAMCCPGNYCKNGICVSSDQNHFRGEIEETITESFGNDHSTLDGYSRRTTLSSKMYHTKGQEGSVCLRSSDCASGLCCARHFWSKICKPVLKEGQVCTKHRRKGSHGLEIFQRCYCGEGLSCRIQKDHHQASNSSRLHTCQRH
# [20] = system: Inhibin beta A chain (activin A); test: small molecules binding activin A – biochemical, small-molecule microarray, 635 nm fluorescence scan, primary screen (AID 1107); details: INHBA, higher = more signal;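 note: mouse activin A protein probed at 4.33 µg/mL on printed slides; score merges bound-protein fluorescence near 667 nm with spot signal-to-noise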
smiles,measurement,setting,value
CON=C[C@@H](OC)[C@H](C)C=CCC(=O)OC,composite z-score,[1],-0.608
same,z-score,[2],-0.177 (inactive)
same,z-score,[3],-0.289 (inactive)
same,z-score,[4],-0.0697 (inactive)
same,composite z-score,[5],-0.312
same,z-score,[6],0.0478 (inactive)
same,composite z-score,[7],-0.0702
same,composite z-score,[8],0.327
same,composite z-score,[9],-0.151
same,composite z-score,[10],-0.22
same,composite z-score,[11],-0.387
same,composite z-score,[12],-0.171
same,composite z-score,[13],-0.165
same,z-score,[14],-0.165 (inactive)
same,composite z-score,[15],-0.135
same,composite z-score,[16],-0.115
same,composite z-score,[17],0.327
same,composite z-score,[18],-0.23
same,composite z-score,[19],-0.067
same,composite z-score,[20],0.892
CCOC(=O)NN=C1C[C@@H](O)[C@@H](O)[C@@H]2[C@@H]3C(=O)N(c4ccc(F)cc4F)C(=O)[C@@H]3CC[C@H]12,composite z-score,[1],-0.334
same,z-score,[2],-0.01 (inactive)
same,z-score,[3],-0.816 (inactive)
same,z-score,[4],-0.155 (inactive)
same,composite z-score,[5],-0.35
same,z-score,[6],0.786 (inactive)
same,composite z-score,[7],-0.185
same,composite z-score,[8],0.555
same,composite z-score,[9],0.625
same,composite z-score,[10],0.021
same,composite z-score,[11],-0.304
same,composite z-score,[12],-0.349
same,composite z-score,[13],-0.626
same,z-score,[14],-1.43 (inactive)
same,composite z-score,[15],0.158
same,composite z-score,[16],0.544
same,composite z-score,[17],0.742
same,composite z-score,[18],0.438
same,composite z-score,[19],0.871
same,composite z-score,[20],0.0584
CC(CCC(=O)OC[C@H]1O[C@H](C#Cc2ccccc2)C=C[C@@H]1Oc1ccc(C)cc1)=NOC[C@@H](C)[C@H](OCc1ccccc1)C(C)C,composite z-score,[1],-0.694
same,z-score,[2],-0.78 (inactive)
same,z-score,[3],0.484 (inactive)
same,z-score,[4],-0.468 (inactive)
same,composite z-score,[5],-1.27
same,z-score,[6],-0.346 (inactive)
same,composite z-score,[7],-0.342
same,composite z-score,[8],0.809
same,composite z-score,[9],-1.27
same,composite z-score,[10],-0.24
same,composite z-score,[11],-1.11
same,composite z-score,[12],-0.247
same,composite z-score,[13],-0.506
same,z-score,[14],0.371 (inactive)
same,composite z-score,[15],-0.434
same,composite z-score,[16],-1.3
same,composite z-score,[17],-1.05
same,composite z-score,[18],-1.09
same,composite z-score,[19],-0.613
same,composite z-score,[20],0.211
CCOC(=O)[C@H](Cc1ccccc1)NC(=O)CCC1CC(OC(=O)NCc2cccc3ccccc23)CC2(CCCC(COC(=O)NCCc3ccc(Cl)cc3)O2)O1 (stereo not given in full),composite z-score,[1],1.15
same,z-score,[2],-0.69 (inactive)
same,z-score,[3],-0.0785 (inactive)
same,z-score,[4],-0.647 (inactive)
same,composite z-score,[5],1.3
same,z-score,[6],-0.159 (inactive)
same,composite z-score,[7],-0.253
same,composite z-score,[8],0.448
same,composite z-score,[9],0.974
same,composite z-score,[10],-0.0922
same,composite z-score,[11],0.519
same,composite z-score,[12],-0.217
same,composite z-score,[13],-0.603
same,z-score,[14],-0.84 (inactive)
same,composite z-score,[15],0.718
same,composite z-score,[16],0.24
same,composite z-score,[17],0.104
same,composite z-score,[18],0.588
same,composite z-score,[19],0.621
same,composite z-score,[20],0.145
O=C1[C@H]2[C@H]3[C@H](O)[C@H](O)CC(=NOCc4ccccc4)[C@H]3CC[C@H]2C(=O)N1C1CCCCC1,composite z-score,[1],0.542
same,z-score,[2],-0.577 (inactive)
same,z-score,[3],-0.355 (inactive)
same,z-score,[4],-0.858 (inactive)
same,composite z-score,[5],1.23
same,z-score,[6],0.119 (inactive)
same,composite z-score,[7],-0.162
same,composite z-score,[8],0.423
same,composite z-score,[9],1.14
same,composite z-score,[10],-0.0691
same,composite z-score,[11],0.817
same,composite z-score,[12],-0.163
same,composite z-score,[13],-0.301
same,z-score,[14],0.395 (inactive)
same,composite z-score,[15],0.378
same,composite z-score,[16],0.338
same,composite z-score,[17],0.511
same,composite z-score,[18],0.448
same,composite z-score,[19],0.79
same,composite z-score,[20],-0.0077
